Assay outcomes (PubChem)
Sfp PPTase inh: blocks B. subtilis Sfp PPTase activity; 310,000 compounds, 3.5% hits; Potency, µM, for inactives: largest response in the series, negative = inhibition, hits mostly inhibitors; AID 1490; Q9F4F7; Biochemical Sfp PPTase activity, qHTS;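 also: the enzyme is Sfp with the accession as filed and its product quenches rhodamine fluorescence; 0% = enzyme reaction without inhibitor and -100% = no enzyme wells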
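Buffer: 50 mM Hepes-Na pH 7.6, 10 mM MgCl2, 0.01% Nonidet P-40, 0.01% BSA. Enzyme 15 nM, pre-exposed to compound 15 min; substrates then added and fluorescence change tracked over 30 min.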
G9a inh: G9a (human) methyltransferase inhibition. G9a H3K9 monomethylation, AlphaScreen, 2 h. 350,000 compounds, 8.8% hits. AID 504332. Potency, µM (highest dose often 102 µM), for inactives: at the top dose activity, negative = inhibition, actives largely listed as inhibitors. Q96KQ7; also: % is scaled to controls: 0 for no effect and ±100 for the full control effect; nearly all actives have a fitted effect of over 75% in size
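Using a bead-based AlphaScreen, monomethylated H3K9 product from 2 h room-temperature reactions (G9a 20 nM, peptide 500 nM, SAM 20 uM) was detected with 0.5 ug/mL rabbit anti-H3K9me1 antibody.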
TDP1 block: inhibitors of human tyrosyl-DNA phosphodiesterase TDP1; Q9NUW8; recombinant TDP1, AlphaScreen DNA substrate cleavage; Potency, µM (doses to about 130 µM), for the others: at the top dose activity change, negative = inhibition, most hits filed as inhibitors; 350,000 compounds, 0.28% hits; AID 485290; also: % is scaled to controls: 0 for no effect and ±100 for the full control effect; nearly all actives have a fitted effect of over 40% in size
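Here, a 5' biotin and 3' phosphotyrosine-FITC DNA oligonucleotide reports Tdp1 activity: intact substrate bridges AlphaScreen beads, while cleavage leaves a 3' phosphate and drops signal. All incubations at room temperature.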
HP1b chromo inh: blocks HP1-beta chromodomain binding to methylated histone tails; P83916; AlphaScreen HP1-beta / biotin-H3K9me3 peptide binding; Potency, µM (top dose mostly 114 µM), for the others: at the highest dose activity change, negative = inhibition, usual class: inhibitors; 390,000 compounds, 0.56% hits; also: nearly all actives have a fitted effect of over 70% in size
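AlphaScreen: HP1-beta (50 nM) preformed 30 min with biotin-H3(1-18)K9me3 peptide (50 nM) in PBS pH 7.4, 0.01% Tween-20. Compound added for 30 min at RT, then streptavidin donor/nickel chelate acceptor beads (10 ug/mL) for 30 min.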
BAZ2B inh: inhibitors of human BAZ2B bromodomain. 360,000 compounds, 4.4% hits. Potency, µM (series often up to 114 µM), for the others: at the highest dose activity change, negative = inhibition, hits mostly inhibitors. AlphaScreen BAZ2B-H3K14Ac peptide displacement. Q9UIF8; also: % is scaled to controls: 0 for no effect and ±100 for the full control effect; nearly all actives have a fitted effect of over 60% in size
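Compounds, titrated to a top concentration of 110 uM, were incubated 30 min at room temperature with preformed BAZ2B/acetyl-K14 H3 peptide complex (50 nM each). Proximity signal was measured by AlphaScreen after 20 min with beads.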
JMJD2A Tudor: JMJD2A Tudor domain (human) inhibition. AlphaScreen JMJD2A-Tudor / H3K4me3 peptide binding. Potency, µM (series often up to 114 µM), for the others: at the highest dose activity change, negative = inhibition, most hits filed as inhibitors. 390,000 compounds, 4.4% hits. AID 504339; also: % is scaled to controls: 0 for no effect and ±100 for the full control effect; nearly all actives have a fitted effect of over 50% in size
Numbers without * were called inactive; u = inconclusive; x = no result given; [ ] = another dose, or the depositor's remark. This is a sample that favours compounds with a hit; in the whole collection about 12% have one here. Calls follow the shape of the dose curve; as a rule, active = well fitted curve in the direction sought with a large enough effect; inconclusive = small, poorly fitted or top-dose-only effect, or another doubt; inactive = no such curve, though single readings can be large; an effect the other way counts as inactive or inconclusive. Potency is read from the fitted curve at half-maximal effect.

SMILES	Sfp PPTase inh	G9a inh	TDP1 block	HP1b chromo inh	BAZ2B inh	JMJD2A Tudor
O=C(Nc1nc(=O)n(C(=O)c2cccc(C(F)(F)F)c2)s1)c1ccccc1	5%	u	x	77%	u	-17%
COc1ccc(CCN2C(=O)NC(NC(=O)CC(C)C)(C(F)(F)F)C2=O)cc1OC (stereo not drawn)	-16%	-6%[59 µM]	0%	8%	-7%	-23%
COc1ccc(OC)c(NC(=O)c2cccc(Cn3cc(Br)c([N+](=O)[O-])n3)c2)c1	-12%	2.5µM*	7%	-7%	-11%	-27%
CC(Sc1nn(-c2ccc(F)cc2)c(=S)s1)C(=O)c1c(N)n(C)c(=O)n(C)c1=O (stereo not drawn)	x	50µM*	-8%[0.505 µM]	0%	-13%	-19%
O=C(OCC1OC(n2ncc(=O)[nH]c2=O)C(OC(=O)c2ccccc2)C1OC(=O)c1ccccc1)c1ccccc1 (stereo not drawn)	-1%	18%[12.7 µM]	x	19%	50µM*	50µM*
Cc1ccc2nsnc2c1S(=O)(=O)Nc1cccc2nsnc12	-9%	45µM*	-3%	15%	-38%	-23%
CN1CCN(C(CNC(=O)C(=O)Nc2ccccc2)c2ccc3c(c2)OCO3)CC1 (stereo not drawn)	x	11%[59 µM]	4%	19%[57 µM]	0%	-15%
Cc1ccc2[nH]c(=O)c(CN(CCCN3CCOCC3)C(=O)Nc3ccc(Cl)cc3)cc2c1	8%	x	-8%	-10%	-16%	-30%
Cc1cc(C)cc(NC(=O)C2CCCN2S(=O)(=O)c2ccc3nc(-c4ccccc4)[nH]c3c2)c1 (stereo not drawn)	x	u	5%	7%	79µM*	u
Cc1ccccc1C1N(c2nccs2)C(=O)C2CCCN21 (stereo not drawn)	50µM*	u	-8%	40%	-33%	2%
COC(=O)CNC(=O)C1Nc2ccc(OC(F)(F)F)cc2C2C=CCC12 (stereo not drawn)	x	x	x	38%	x	-17%
O=C(CNC(=O)c1ccccc1)N/N=C/c1cc(Br)ccc1O	7%	23%[59 µM]	3%	43%	8%	-4%
CC(=O)c1ccccc1NC(=O)COC(=O)C1CCCN1S(=O)(=O)c1ccccc1F (stereo not drawn)	x	u	0%	44%	14%	2%
Cc1ccc(C(=O)C2=C(O)C(=O)N(Cc3cccnc3)C2c2ccc(Cl)cc2)o1 (stereo not drawn)	-11%	50µM*	-5%	-9%	11%	-14%
Cc1ccc(NC(=S)Nc2cccc3ccccc23)cc1F	u	x	5%[56.1 µM]	-9%	-35%	-20%
Cc1ccn2c(Nc3ccc4c(c3)OCO4)c(-c3ccc(C)o3)nc2c1	x	16µM*	13%	18%	-35%	u
COc1cccc(NC(=O)CCN2CCN(c3ccccc3F)CC2)c1	11%	10%[59 µM]	7%	28%	2%	-26%
COc1cc(/C=C2\SC(=S)N(c3cccnc3)C2=O)ccc1O	-25%	-49%[59 µM]	x	34%	u	-31%
O=C(c1cccnc1)N1CCN(Cc2cccc(Br)c2)CC1	89µM*	13µM*	-3%	50µM*	19%	3.5µM*
Brc1ccccc1C1CC(c2ccccc2)=Nc2ccccc2N1 (stereo not drawn)	-23%	u	5%	-24%	u	40µM*
COc1ccccc1N1CCN(C2CCCN(Cc3ccccc3OCCO)C2)CC1 (stereo not drawn)	9%	79µM*	3%	27%	0%	-16%
COc1ccc2c(C)cc(SCC(=O)Nc3nsc(-c4ccc(C)cc4)n3)nc2c1	-4%	2%	4%	52%	-3%	-22%
CCCc1ccc(OCC(O)CN2CCN(c3ccccn3)CC2)cc1 (stereo not drawn)	12%	50µM*	7%	5%	u	u
Cc1ccc(-c2nn3c(C)nnc3s2)cc1NC(=O)c1ccc(Br)o1	-3%	u	6%	54%	4%	4%
COC(=O)Cc1c(C)c2ccc(OCc3nn[nH]n3)c(C)c2oc1=O	5%	-39%[59 µM]	-2%	34%	-28%	-18%
SMILES	Sfp PPTase inh	G9a inh	TDP1 block	HP1b chromo inh	BAZ2B inh	JMJD2A Tudor
Cc1ccc(C(=O)NCc2n[nH]c(=S)n2-c2ccccc2)cc1[N+](=O)[O-]	7%	10µM*	1%	-2%	-23%	14µM*
COc1cc(/C=N/n2c(-c3n[nH]c4c3CCC4)n[nH]c2=S)cc(OC)c1O	56µM*	u	x	u	-33%	1.1µM*
Cc1ccccc1NS(=O)(=O)c1cc2c3c(c1)C(C)C(=O)N3CCC2 (stereo not drawn)	16%	x	1%	41%	-4%	-12%
N#CCCN(C(=O)COc1ccc(C#N)cc1)c1ccc(F)cc1	0%	9%	1%	37%	-4%	-10%
CCn1c(=O)[nH]c2cc(Cl)c(Cl)cc21	8%	-16%[59 µM]	-11%[56.1 µM]	27%	11%	-8%
COc1ccc(-c2cc(=O)oc3cc(OCC(=O)Nc4ccccn4)ccc23)cc1	7%	18%	0%	19%	-27%	18µM*
COc1ccccc1NC(=O)c1oc2ccccc2c1NC(=O)c1ccccc1C(F)(F)F	x	1%[59 µM]	4%	11%	-13%	-19%
O=c1oc2ccc([N+](=O)[O-])cc2c(N2CCOCC2)c1[N+](=O)[O-]	-4%	u	x	x	-3%	x
CCOc1ccc(Nc2nc(N)nc(CN3CCN(c4ccccc4F)CC3)n2)cc1	5%	u	8%	11%	56µM*	u
Cc1ccc(NC(=O)CSc2sc3c(O)cc(=O)[nH]c3c2C#N)c(F)c1	u	u	x	41%	u	-35%
CCN1C(=O)/C(=C2\SC(=S)N(NC(=O)c3cccnc3)C2=O)c2ccccc21	-11%	40µM*	x	-14%	u	u
O=C(/C=C/c1ccccc1)COC(=O)c1ccccc1	x	x	x	42%	x	3%
Cc1ccc(C)c2nc3sc(C(=O)N4CCOCC4)c(N)c3cc12	17%	3%	3%	47%	-10%	-12%
CC1(C)CC(=O)C2=C(C1)OC(N)=C(C#N)C21CCN(Cc2ccccc2)CC1	-1%	28µM*	4%	68%	-36%	-20%
Cc1ccc(Cn2c(C(=O)Nc3cccc(Cl)c3)cc3sccc32)cc1	x	u	4%	56%	0%	-1%
CCCCNC(=S)N/N=C/c1cccc(OCC)c1O	7%	x	5%	20%	-26%	-20%
COc1cccc(-c2nnc(SCC(=O)OC(C)C)n2Cc2ccco2)c1	3%	40µM*	1%	-13%	-4%	-29%[11.4 µM]
Cc1nnc(NC(=O)CCS(=O)(=O)c2ccccc2)s1	5%	u	2%[0.0935 µM]	3%	-18%	-3%
CCN(Cc1ccccc1)C(=O)c1oc2ccc(S(=O)(=O)N3CCOCC3)cc2c1C	14%	20%[59 µM]	1%	69%	-20%	-15%
Cc1cccc(N2CCN(C(=O)c3noc4c3CCCCC4)CC2)c1C	x	-1%[59 µM]	2%	65%	19%[57.1 µM]	23%
COc1cc(C(=O)NC(=S)N(C)Cc2ccccc2)cc(OC)c1OC	u	-30%	8%	6%	u	-26%
